# PubChem BioAssay (NCI)
# This is part of a sample that, as a whole, favours compounds with a hit. Of some 79,000 tested, about 15% had one in any assay. A number with no mark means an inactive call. Calls of active or inactive are those of the source. Cut-off read from the data, not from the text of the source: active = growth inhibition above about 70%; inactive = the rest.
# Legend:
# [1] = NCI Yeast Anticancer Drug Screen. Data for the rad52 strain (AID 147);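 note: 0% = growth of vehicle-treated control cultures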; details: S. cerevisiae rad52 mutant growth inhibition, hits give high values
# Outline: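 Compounds are applied to a genetically defined yeast strain lacking normal DNA damage repair, and inhibition of growth is expressed relative to cultures given vehicle only.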
# [2] = NCI Yeast Anticancer Drug Screen. Data for the wt1 strain (AID 149);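 note: 0% = growth of vehicle-treated wt1 cultures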; details: S. cerevisiae wt1 strain (SPY 50644) growth inhibition, hits give high values
# Outline: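 The wt1 strain was treated with compounds, and growth was compared with vehicle-treated cultures to give inhibition.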
# [3] = NCI Yeast Anticancer Drug Screen. Data for the rad50EPP+ strain (AID 151);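 note: 0% = growth of vehicle-treated control cultures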; details: S. cerevisiae rad50 mutant strain, hits give high values
# Outline: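 Compounds were applied to the rad50EPP+ yeast strain, which bears a defined DNA repair alteration, and growth inhibition was determined relative to vehicle-treated cultures.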
# [4] = NCI Yeast Anticancer Drug Screen. Data for the rad50 strain (AID 155);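 note: 0% = growth of vehicle-only cultures of the same strain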; details: S. cerevisiae rad50 strain growth inhibition, hits give high values
# Outline: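 Cells are treated with compound, grown, and their growth is then scored against vehicle-only cultures of the same repair-deficient yeast strain.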
# [5] = NCI Yeast Anticancer Drug Screen. Data for the mec2-1 strain (AID 157); details: S. cerevisiae mec2-1 strain, hits give high values
# Outline: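 Strain: mec2-1 (DNA repair/cell cycle alteration). Compound exposure, then growth measured; inhibition expressed relative to vehicle.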
# [6] = NCI Yeast Anticancer Drug Screen. Data for the rad14 strain (AID 159);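 note: 0% = growth of vehicle-treated control cultures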; details: S. cerevisiae rad14 strain growth inhibition, hits give high values
# Outline: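 Readout: yeast growth inhibition, referenced to vehicle-only cultures. Strain bears a defined alteration in DNA damage repair.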
# [7] = NCI Yeast Anticancer Drug Screen. Data for the sgs1 mgt1 strain (AID 161);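 note: 0% = growth of cultures given vehicle only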; details: S. cerevisiae sgs1 mgt1 strain, hits give high values
# Outline: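 Read-out: growth inhibition vs vehicle controls. Cells: mutant yeast strain deficient in DNA damage repair.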
# [8] = NCI Yeast Anticancer Drug Screen. Data for the CLN2oe strain (AID 163);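 note: 0% = growth of vehicle-only control cultures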; details: S. cerevisiae CLN2oe strain, hits give high values
# Outline: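 Growth of a genetically modified yeast strain is measured after compound exposure and compared with cultures given vehicle alone.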
# [9] = NCI Yeast Anticancer Drug Screen. Data for the cln2 rad14 strain (AID 165);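 note: 0% = growth equal to vehicle treated cultures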; details: S. cerevisiae cln2 rad14 strain, hits give high values
# Outline: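 Compounds are applied to the cln2 rad14 yeast strain, and growth is then compared with that of vehicle-treated cultures to give inhibition.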
# [10] = NCI Yeast Anticancer Drug Screen. Data for the bub3 strain (AID 167); details: S. cerevisiae bub3 mutant strain, hits give high values
# Outline: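 Part of a panel of yeast mutants defective in DNA damage repair or cell cycle regulation. Each strain is grown with compound, and inhibition is calculated relative to solvent-treated cultures.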
# [11] = NCI Yeast Anticancer Drug Screen. Data for the wt2 strain (AID 169);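 note: 0% = growth of vehicle-treated yeast cultures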; details: S. cerevisiae wt2 strain growth inhibition, hits give high values
# Outline: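 This strain belongs to a panel of yeast strains with defined genetic alterations in DNA damage repair or cell cycle control. Compounds are applied, and growth inhibition is measured against vehicle-treated cultures.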
# [12] = NCI Yeast Anticancer Drug Screen. Data for the mlh1 strain (AID 171);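 note: 0% = growth of vehicle-treated control cultures of the same strain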; details: S. cerevisiae mlh1 strain growth inhibition, hits give high values
# Outline: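 Growth of the mutant yeast strain after compound exposure, expressed as inhibition relative to vehicle-only controls.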
# [13] = NCI Yeast Anticancer Drug Screen. Data for the sgs1 strain (AID 173);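 note: 0% = growth of vehicle-only control cultures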; details: S. cerevisiae sgs1 mutant, hits give high values
# Outline: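 Growth of a yeast strain bearing a defined genetic alteration is measured after compound treatment. Inhibition is expressed relative to vehicle-only controls.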
# [14] = NCI Yeast Anticancer Drug Screen. Data for the mlh1 rad18 strain (AID 175); details: S. cerevisiae mlh1 rad18 strain growth inhibition, hits give high values
# Outline: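 Read-out is yeast growth inhibition, calculated against vehicle-only controls. The compound was applied to a strain engineered with DNA damage repair alterations.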
# [15] = NCI Yeast Anticancer Drug Screen. Data for the rad18 strain (AID 177); details: S. cerevisiae rad18 mutant growth inhibition, hits give high values
# Outline: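 Growth of the mutant yeast strain after compound exposure, normalised to vehicle-only cultures.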
# [16] = at 5.0 µM (retest, dose inferred, filed as 0.5)
# [17] = at 50.0 µM (retest, dose inferred, filed as 5.0)
smiles,measurement,setting,value
CCNc1nnc(CSc2nc(-c3ccccc3)c(-c3ccccc3)[nH]2)s1,growth inhibition,[1]; at 1.2 µM,-6%
same,growth inhibition,[1]; at 3.7 µM,14%
same,growth inhibition,[1]; at 11.0 µM,-1%
same,growth inhibition,[1]; at 33.0 µM,86% (active)
same,growth inhibition,[1]; at 100.0 µM,80% (active)
same,growth inhibition,[2]; at 1.2 µM,-4%
same,growth inhibition,[2]; at 3.7 µM,-9%
same,growth inhibition,[2]; at 11.0 µM,-19%
same,growth inhibition,[2]; at 33.0 µM,81% (active)
same,growth inhibition,[2]; at 100.0 µM,77% (active)
same,growth inhibition,[3]; at 1.2 µM,9%
same,growth inhibition,[3]; at 3.7 µM,13%
same,growth inhibition,[3]; at 11.0 µM,12%
same,growth inhibition,[3]; at 33.0 µM,4%
same,growth inhibition,[3]; at 100.0 µM,5%
same,growth inhibition,[4]; at 1.2 µM,-3%
same,growth inhibition,[4]; at 3.7 µM,-15%
same,growth inhibition,[4]; [16],7%
same,growth inhibition,[4]; at 11.0 µM,-13%
same,growth inhibition,[4]; at 33.0 µM,77% (active)
same,growth inhibition,[4]; [17],94% (active)
same,growth inhibition,[4]; at 50.0 µM,79.3% (active)
same,growth inhibition,[4]; at 100.0 µM,76% (active)
same,growth inhibition,[5]; at 1.2 µM,8%
same,growth inhibition,[5]; at 3.7 µM,0%
same,growth inhibition,[5]; [16],-8%
same,growth inhibition,[5]; at 11.0 µM,-8%
same,growth inhibition,[5]; at 33.0 µM,73% (active)
same,growth inhibition,[5]; [17],93% (active)
same,growth inhibition,[5]; at 50.0 µM,66%
same,growth inhibition,[5]; at 100.0 µM,77% (active)
same,growth inhibition,[6]; at 1.2 µM,-10%
same,growth inhibition,[6]; at 3.7 µM,-4%
same,growth inhibition,[6]; at 11.0 µM,-51%
same,growth inhibition,[6]; at 33.0 µM,58%
same,growth inhibition,[6]; at 100.0 µM,55%
same,growth inhibition,[7]; [16],7%
same,growth inhibition,[7]; [17],97% (active)
same,growth inhibition,[7]; at 50.0 µM,64.8%
same,growth inhibition,[8]; at 1.2 µM,5%
same,growth inhibition,[8]; at 3.7 µM,-7%
same,growth inhibition,[8]; at 11.0 µM,5%
same,growth inhibition,[8]; at 33.0 µM,85% (active)
same,growth inhibition,[8]; at 100.0 µM,76% (active)
same,growth inhibition,[9]; [16],4%
same,growth inhibition,[9]; [17],97% (active)
same,growth inhibition,[9]; at 50.0 µM,75% (active)
same,growth inhibition,[10]; at 1.2 µM,-10%
same,growth inhibition,[10]; at 3.7 µM,-29%
same,growth inhibition,[10]; [16],36%
same,growth inhibition,[10]; at 11.0 µM,-23%
same,growth inhibition,[10]; at 33.0 µM,87% (active)
same,growth inhibition,[10]; [17],97% (active)
same,growth inhibition,[10]; at 50.0 µM,85.2% (active)
same,growth inhibition,[10]; at 100.0 µM,82% (active)
same,growth inhibition,[11]; at 1.2 µM,-3%
same,growth inhibition,[11]; at 3.7 µM,-9%
same,growth inhibition,[11]; at 11.0 µM,-37%
same,growth inhibition,[11]; at 33.0 µM,92% (active)
same,growth inhibition,[11]; at 100.0 µM,83% (active)
same,growth inhibition,[12]; at 1.2 µM,3%
same,growth inhibition,[12]; at 3.7 µM,5%
same,growth inhibition,[12]; at 11.0 µM,0%
same,growth inhibition,[12]; at 33.0 µM,81% (active)
same,growth inhibition,[12]; at 100.0 µM,66%
same,growth inhibition,[13]; at 1.2 µM,23%
same,growth inhibition,[13]; at 3.7 µM,18%
same,growth inhibition,[13]; at 11.0 µM,18%
same,growth inhibition,[13]; at 33.0 µM,71% (active)
same,growth inhibition,[13]; at 100.0 µM,80% (active)
same,growth inhibition,[14]; [16],-1%
same,growth inhibition,[14]; [17],93% (active)
same,growth inhibition,[14]; at 50.0 µM,86.3% (active)
same,growth inhibition,[15]; at 1.2 µM,12%
same,growth inhibition,[15]; at 3.7 µM,16%
same,growth inhibition,[15]; at 11.0 µM,13%
same,growth inhibition,[15]; at 33.0 µM,89% (active)
same,growth inhibition,[15]; at 100.0 µM,79% (active)
O=S(=O)(CCCl)c1ccccc1Cl,growth inhibition,[1]; at 1.2 µM,-5%
same,growth inhibition,[1]; at 3.7 µM,1%
same,growth inhibition,[1]; at 11.0 µM,42%
same,growth inhibition,[1]; at 33.0 µM,93% (active)
same,growth inhibition,[1]; at 100.0 µM,99% (active)
same,growth inhibition,[2]; at 1.2 µM,3%
same,growth inhibition,[2]; at 3.7 µM,23%
same,growth inhibition,[2]; at 11.0 µM,33%
same,growth inhibition,[2]; at 33.0 µM,94% (active)
same,growth inhibition,[2]; at 100.0 µM,98% (active)
same,growth inhibition,[3]; at 1.2 µM,-7%
same,growth inhibition,[3]; at 3.7 µM,15%
same,growth inhibition,[3]; at 11.0 µM,43%
same,growth inhibition,[3]; at 33.0 µM,79% (active)
same,growth inhibition,[3]; at 100.0 µM,84% (active)
same,growth inhibition,[4]; at 1.2 µM,-8%
same,growth inhibition,[4]; at 3.7 µM,-12%
same,growth inhibition,[4]; [16],-119%
same,growth inhibition,[4]; at 11.0 µM,65%
same,growth inhibition,[4]; at 33.0 µM,94% (active)
same,growth inhibition,[4]; [17],79% (active)
same,growth inhibition,[4]; at 50.0 µM,94.2% (active)
same,growth inhibition,[4]; at 100.0 µM,98% (active)
same,growth inhibition,[5]; at 1.2 µM,2%
same,growth inhibition,[5]; at 3.7 µM,8%
same,growth inhibition,[5]; [16],-36%
same,growth inhibition,[5]; at 11.0 µM,19%
same,growth inhibition,[5]; at 33.0 µM,83% (active)
same,growth inhibition,[5]; [17],79% (active)
same,growth inhibition,[5]; at 50.0 µM,91.8% (active)
same,growth inhibition,[5]; at 100.0 µM,98% (active)
same,growth inhibition,[6]; at 1.2 µM,-2%
same,growth inhibition,[6]; at 3.7 µM,11%
same,growth inhibition,[6]; at 11.0 µM,45%
same,growth inhibition,[6]; at 33.0 µM,91% (active)
same,growth inhibition,[6]; at 100.0 µM,99% (active)
same,growth inhibition,[7]; [16],-42%
same,growth inhibition,[7]; [17],87% (active)
same,growth inhibition,[7]; at 50.0 µM,90.8% (active)
same,growth inhibition,[8]; at 1.2 µM,-5%
same,growth inhibition,[8]; at 3.7 µM,-2%
same,growth inhibition,[8]; at 11.0 µM,3%
same,growth inhibition,[8]; at 33.0 µM,68%
same,growth inhibition,[8]; at 100.0 µM,97% (active)
same,growth inhibition,[9]; [16],-42%
same,growth inhibition,[9]; [17],25%
same,growth inhibition,[9]; at 50.0 µM,84.3% (active)
same,growth inhibition,[10]; at 1.2 µM,-1%
same,growth inhibition,[10]; at 3.7 µM,6%
same,growth inhibition,[10]; [16],-59%
same,growth inhibition,[10]; at 11.0 µM,38%
same,growth inhibition,[10]; at 33.0 µM,94% (active)
same,growth inhibition,[10]; [17],80% (active)
same,growth inhibition,[10]; at 50.0 µM,90.7% (active)
same,growth inhibition,[10]; at 100.0 µM,98% (active)
same,growth inhibition,[11]; at 1.2 µM,8%
same,growth inhibition,[11]; at 3.7 µM,32%
same,growth inhibition,[11]; at 11.0 µM,64%
same,growth inhibition,[11]; at 33.0 µM,98% (active)
same,growth inhibition,[11]; at 100.0 µM,99% (active)
same,growth inhibition,[12]; at 1.2 µM,-10%
same,growth inhibition,[12]; at 3.7 µM,-1%
same,growth inhibition,[12]; at 11.0 µM,27%
same,growth inhibition,[12]; at 33.0 µM,90% (active)
same,growth inhibition,[12]; at 100.0 µM,97% (active)
same,growth inhibition,[13]; at 1.2 µM,-5%
same,growth inhibition,[13]; at 3.7 µM,0%
same,growth inhibition,[13]; at 11.0 µM,64%
same,growth inhibition,[13]; at 33.0 µM,95% (active)
same,growth inhibition,[13]; at 100.0 µM,99% (active)
same,growth inhibition,[14]; [16],-115%
same,growth inhibition,[14]; [17],81% (active)
same,growth inhibition,[14]; at 50.0 µM,90.2% (active)
same,growth inhibition,[15]; at 1.2 µM,-1%
same,growth inhibition,[15]; at 3.7 µM,13%
same,growth inhibition,[15]; at 11.0 µM,83% (active)
same,growth inhibition,[15]; at 33.0 µM,96% (active)
same,growth inhibition,[15]; at 100.0 µM,98% (active)
